Experimental data published in PubChem BioAssay (Tox21).
“And” between values parts separate entries of the source, which are not always exact repeats. Equal entries are not always repeated. Results filed as inconclusive are left out. Where a call stands in place of a potency, no number is given. Some structures have more than one record in an assay (separate samples or runs), and their calls can disagree. The source made the active and inactive calls. Unless noted, calls follow the shape of the dose curve; as a rule, active = well fitted cell-killing curve with a large enough effect in the repeat runs; inconclusive = weak or mixed curves, or effect the other way; inactive = no such curve, though single readings can be large or run the other way.

test: qHTS assay for small molecule agonists of the antioxidant response element (ARE) signaling pathway - cell viability counter screen (AID 743203; calls by dose curve; also: nearly all actives have a fitted effect of over 55% in size); details: ARE-bla HepG2 viability, CellTiter-Glo luminescence, 16 h; series mostly up to 73.3 µM
Method in brief: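 Cytotoxicity was tested in parallel with the ARE reporter screen. ARE-bla HepG2 cells were exposed to compounds for 16 hrs, and viability was taken from CellTiter-Glo luminescence.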
Potency is read from the fitted curve at half-maximal effect.

Which Potency does the source give for `CNC[C@H](O)[C@@H](O)[C@H](O)[C@H](O)CO` here?
Its Potency is “inactive”.

With `Nc1nc2ncc(CNc3ccc(C(=O)N[C@@H](CCC(=O)O)C(=O)O)cc3)nc2c(=O)[nH]1` as the compound, how does the Potency read?
The Potency was “inactive”.

With `CCCCCCCCCCCCN` as the compound, how does the Potency read?
Its Potency is “inactive and 24.3 µM (active)”.

With `CCC(=O)O` as the compound, how does the Potency read?
Its Potency is “inactive”.

test: qHTS assay for small molecule activators of the heat shock response signaling pathway - cell viability counter screen (AID 743209); details: HSE-bla HeLa viability, CellTiter-Glo luminescence, 5 h; series mostly up to 62.6 µM; also: nearly all actives have a fitted effect of over 50% in size
Method in brief: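 Cytotoxicity counter screen run in parallel with the HSE beta-lactamase reporter, using the same wells. HeLa HSE-bla cells received compound for 5 h at 37 C; ATP-based CellTiter-Glo luminescence was measured after 30 min at room temperature.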

With `CC1=C(/C=C/C(C)=C/C=C/C(C)=C/CO)C(C)(C)CCC1` as the compound, how does the Potency read?
Its Potency is “inactive”.

With `O=C1N=C(O)CN1/N=C/c1ccc(-c2ccc([N+](=O)[O-])cc2)o1` as the compound, how does the Potency read?
The Potency was “inactive”.

With `OCC#CCO` as the compound, how does the Potency read?
The Potency was “inactive”.

Which Potency does the source give for `CCOC(=O)/C=C\C(=O)OCC` here?
The Potency was “inactive”.

Which Potency does the source give for `CCCCCC/C=C/CCCCCCCC(=O)O` here?
Its Potency is “inactive”.

Which Potency does the source give for `CCCCC/C=C\C/C=C\CCCCCCCC(=O)OC` here?
Its Potency is “inactive and 38.9 µM (active)”.

Which Potency does the source give for `CCCCCCOC(C)=O` here?
Its Potency is “inactive”.

Which Potency does the source give for `S=c1nc[nH]c2nc[nH]c12` here?
The Potency was “inactive”.

Which Potency does the source give for `CC(C)(C)C1CCC(O)CC1` (configuration not stated) here?
The Potency was “inactive”.

With `CC(=O)[C@@]1(O)CC[C@H]2[C@@H]3CCC4=CC(=O)CC[C@]4(C)[C@H]3CC[C@@]21C` as the compound, how does the Potency read?
The Potency was “inactive”.

With `CCCCCCCCCC(=O)O` as the compound, how does the Potency read?
Its Potency is “inactive”.

Which Potency does the source give for `NCc1cccc(CN)c1` here?
The Potency was “inactive”.

With `CC(C)n1c(/C=C/[C@@H](O)C[C@@H](O)CC(=O)O)c(-c2ccc(F)cc2)c2ccccc21` as the compound, how does the Potency read?
The Potency was “inactive”.

For `CCCCC(CC)COC(=O)CCCCCCCC(=O)OCC(CC)CCCC` (configuration not stated), which Potency is on record?
The Potency was “inactive”.

For `OCC1CCCO1` (configuration not stated), which Potency is on record?
The Potency was “inactive”.

For `CCOC(=O)C1OC1c1ccccc1` (configuration not stated), which Potency is on record?
Its Potency is “inactive”.

With `C=C(C)C(=O)OCCC[Si](OC)(OC)OC` as the compound, how does the Potency read?
Its Potency is “inactive”.

With `O=[N+]([O-])c1cc(N(CCO)CCO)ccc1NCCO` as the compound, how does the Potency read?
The Potency was “inactive”.

For `CC1=CC[C@H]2C[C@@H]1C2(C)C`, which Potency is on record?
The Potency was “inactive”.

Which Potency does the source give for `C/C=C(C)/C=C/C=C(C)C` here?
Its Potency is “inactive”.

For `C=C1CC[C@H](O)CC1=C/C=C1\CCC[C@]2(C)[C@@H]([C@H](C)/C=C/[C@H](C)C(C)C)CC[C@@H]12`, which Potency is on record?
Its Potency is “inactive”.

Which Potency does the source give for `CCCCC(CC)C(=O)OCCOCCOCCOC(=O)C(CC)CCCC` (configuration not stated) here?
Its Potency is “inactive”.

With `C=C(C)C(=O)OCC(CC)(COC(=O)C(=C)C)COC(=O)C(=C)C` as the compound, how does the Potency read?
Its Potency is 12.1 µM (active).

For `Oc1ccc2ccccc2c1`, which Potency is on record?
The Potency was “inactive”.

With `CCCCCCCCCCC=CC1CC(=O)OC1=O` (configuration not stated) as the compound, how does the Potency read?
Its Potency is “inactive”.

Which Potency does the source give for `C[C@@H]1O[C@@H](OC[C@H]2O[C@@H](Oc3c(-c4ccc(O)c(O)c4)oc4cc(O)cc(O)c4c3=O)[C@H](O)[C@@H](O)[C@@H]2O)[C@H](O)[C@H](O)[C@H]1O` here?
The Potency was “inactive”.

For `O=C(c1cc(O)c(O)c(O)c1)c1ccc(O)c(O)c1O`, which Potency is on record?
The Potency was “inactive”.

Which Potency does the source give for `Oc1ccc(OCc2ccccc2)cc1` here?
Its Potency is “inactive”.

With `Cc1cc(Cc2ccc(N)c(C)c2)ccc1N` as the compound, how does the Potency read?
Its Potency is “inactive”.

Which Potency does the source give for `CNC[C@H](O)[C@@H](O)[C@H](O)[C@H](O)CO` here?
The Potency was “inactive”.

Which Potency does the source give for `CC(C)(C)C(=O)C1C(=O)c2ccccc2C1=O` here?
Its Potency is “inactive”.

For `Nc1nc2ncc(CNc3ccc(C(=O)N[C@@H](CCC(=O)O)C(=O)O)cc3)nc2c(=O)[nH]1`, which Potency is on record?
Its Potency is “inactive”.

For `CCCCCCCCCCCCN`, which Potency is on record?
The Potency was “inactive and 43.6 µM (active)”.

With `Cc1cc(NS(=O)(=O)c2ccc(N)cc2)no1` as the compound, how does the Potency read?
Its Potency is “inactive”.

Which Potency does the source give for `O=C1O[C@H](CO)[C@@H](O)[C@H](O)[C@H]1O` here?
The Potency was “inactive”.

Which Potency does the source give for `O=c1c(-c2ccc(O)cc2)coc2cc(O)ccc12` here?
Its Potency is “inactive”.

For `Oc1c(Cl)cc(Cl)c(Cl)c1Cl`, which Potency is on record?
The Potency was “inactive”.

With `CCC(=O)O` as the compound, how does the Potency read?
Its Potency is “inactive”.
